The assay concerns Plasmodium falciparum. Put plainly: GSK_TCMDC: Inhibition of Plasmodium falciparum Dd2 in whole red blood cells, using parasite LDH activity as an index of growth. Test compounds present at 2uM. Format: functional.
For the molecule `CCCC(CC)n1ccc2c3c(N)nc(N)nc3ccc21.CS(=O)(=O)O` (centres undefined), the Inhibition is 97%.
The result for `COc1ccc(NC(=O)[C@H](Cc2ccccc2)Nc2cc(C)nc(NCc3ccccc3C)n2)cc1.O=C(O)C(F)(F)F` reads 71%.
Then `Cc1ccc(C(c2nnnn2C2CCCC2)N(Cc2ccco2)Cc2ccccc2Cl)cc1` (centres undefined), with 78%.
The molecule `CCOc1ccc(-c2nonc2NC(=O)c2ccc(Cl)cc2)cc1OCC` gave an Inhibition of 47%.
Then `CCOc1ccccc1C1CCN(CCCCNC(=O)c2ccc(NC(=O)c3ccc(Cl)cc3)cc2)CC1`, with 27%; and `Cc1cc(N[C@@H](CC(C)C)C(=O)NCCOc2ccccc2)nc(Nc2ccccc2)n1.O=C(O)C(F)(F)F`, with 9%.
The result for `CCC(COCc1ccc(Cl)cc1)N(C)CCN(C)C(CC)COCc1ccc(Cl)cc1.Cl` (centres undefined) reads 78%.
Regarding `Cc1cccc2nc(-c3cccc(-c4ccc(NC(=O)c5cccnc5)cc4)c3)[nH]c12`, the Inhibition was 45%.
Then `COc1c(O)cc2oc(-c3ccc(O)cc3)cc(=O)c2c1O` [HISPIDULIN], with 0%; and `Cc1ccc(F)cc1S(=O)(=O)N1CCCCC(c2ccc(C(F)(F)F)cc2)=N1`, with 75%.
Then `COc1ccc(Nc2nc(=Nc3ccccc3)nc(NN=Cc3cc(Cl)ccc3O)[nH]2)cc1`, with 10%.
The result for `CC(C)CCN1CCC(Oc2ccc(NC(=O)c3ccco3)cc2Cl)CC1.O=C(O)C(F)(F)F` reads 93%; that for `COc1ccccc1NC(=O)c1cc(C(=O)c2cc(Cl)ccc2O)cn(-c2ccccc2OC)c1=O`, 31%.
`CC(CNC1CCN(CCn2c(=O)ccc3ccc(F)cc32)CC1)c1ccccc1` (centres undefined) showed an Inhibition of 4%.
Then `OCCc1ccc(Nc2nccc(-c3nnc4ccccn34)n2)cc1`, with 46%; and `COc1ccc(-c2nc3c(N)nc(N)nc3nc2C(C)C)cc1`, with 0%.
The result for `O=C1Nc2cccc3c2C1(CCCCN1CCC(c2cc4ccncc4[nH]2)CC1)CCC3` (centres undefined) reads 0%; that for `COc1cccc(C(=O)C2CC2CN(C)CCC(O)c2ccc(Cl)c(Cl)c2)c1` (centres undefined), 95%; that for `NS(=O)(=O)c1cccc(Nc2nc(N[C@@H]3CCNC3)nc3cc[nH]c(=O)c23)c1.O=C(O)C(F)(F)F`, 98%.
The result for `Cc1ccc(O)c(CN2CCCC(COC(c3ccc(F)cc3)c3ccc(F)cc3)C2)c1` (centres undefined) reads 98%; that for `Cc1cccc2nc(-c3cccc(-c4cccc(NC(=O)c5cnn6cccnc56)c4)c3)[nH]c12`, 17%; that for `CCn1c(Sc2ccc(C#N)c([N+](=O)[O-])c2)nnc1-c1ccc(OC)cc1`, 94%.
`Cc1ccc(NC(=O)Nc2cccc(Cl)c2)cc1-c1ccc(C(=O)Nc2ccncc2)cc1` showed an Inhibition of 49%.
With `Cc1ccc(Nc2nccc(N(C)c3ccc4c(c3)nc(NC(=O)Cc3ccc(Cl)c(Cl)c3)n4C)n2)cc1S(N)(=O)=O.O=C(O)C(F)(F)F`, the Inhibition is on record as 60%.
Then `Cn1ccc2c3c(N)nc(N)nc3ccc21`, with 17%; and `Cc1cccc2nc(-c3cccc(-c4cccc(NC(=O)c5cccnc5)c4)c3)[nH]c12`, with 56%.
Consider `COc1ccc(C[C@H](N)C(=O)N[C@H]2[C@@H](O)[C@H](n3cnc4c(N(C)C)ncnc43)O[C@@H]2CO)cc1.Cl`, for which the Inhibition was found to be 91%.
Then `O=C(O)c1cc(OCC(O)COc2ccc(O)c(C(=O)O)c2)ccc1O`, with 6%; and `CCn1ccc2c(N3CCCCS3(=O)=O)cc(C(=O)N[C@@H](Cc3ccccc3)[C@H](O)CNC3CCCCC3)cc21`, with 98%; and `Cn1c(NC(=O)c2ccc(CNC(=O)c3ccc(O)c(-c4ccc(Cl)c(Cl)c4)c3)cc2)nc2ccccc21`, with 74%.
The result for `O=C(NCc1ccc2c(c1)OCO2)c1nn(CCN2CCC(N3CCCC3)CC2)cc1-c1ccc(Cl)c(Cl)c1` reads 17%; that for `O=C(NC1CC1)c1cnc(N2CCN(Cc3ccc(Cl)cc3)CC2)c(Cl)c1.O=C(O)C(F)(F)F`, 91%.
The result for `CCOC(=O)NC1=NC(=N)N(OCc2ccc(Cl)c(Cl)c2)C(C)(C)N1` reads 90%; that for `CC1CCN(C(=O)[C@H](Cc2c[nH]c3ccccc23)NS(=O)(=O)c2ccc(Cl)cc2)CC1`, 99%.
As to `O=C(O)C1Cc2c([nH]c3ccccc23)C(c2ccc(Cl)cc2Cl)N1` (centres undefined), the Inhibition came out at 100%.
Then `N#Cc1cnc2cc(-c3cnc(CNCCN4CCOCC4)s3)ccc2c1Nc1ccc(Oc2ccccc2)cc1`, with 83%; and `CC[C@H](NC(=O)c1c(N)c(-c2sccc2Cl)nc2ccccc12)c1ccccc1`, with 92%.
The result for `O=C(CC1SC(N2N=C(c3cccs3)CC2c2ccccc2)=NC1=O)Nc1ccccc1F` (centres undefined) reads 76%; that for `CN1CCCC1CCNc1ncc2c(-c3ccc(NC(=O)Nc4cc(C(F)(F)F)ccc4F)cc3)nn(C)c2n1.O=C(O)C(F)(F)F` (centres undefined), 72%.

A word on the Inhibition: it is the share of the control response that was lost under treatment. Low readings indicate a response near the control, high ones a response far below the control.

These data come from ChEMBL document CHEMBL1157539, “Thousands of chemical starting points for antimalarial lead identification” (Nature, 2010).
